From PubChem BioAssay
IDE exosite inh – exo-site inhibitors of human IDE, primary screen, biochemical, fluorescence anisotropy, probe displacement | Insulin-degrading enzyme (Homo sapiens), P14735 | purified IDE, FL-6b probe fluorescence polarization; stronger effect = lower value | z-score at 20 µM | 6.3% of 17,000 active;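 active means z-score of -3 or lower, meaning strong loss of probe binding signal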;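 further: His-tagged human IDE residues 42-1019 made in E. coli with 30 nM FL-6b probe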
* marks the source's active call; other numbers are inactive results; ! = not active in a repeat. Shown is part of a subset that was picked to be rich in hits.

SMILES | IDE exosite inh
C/C=C/c1ccc([C@H]2[C@H](CO)N3C(=O)CN(Cc4ccc(C)cc4)C[C@@H]23)cc1 | -5*
O=C(c1ccncc1)N1CC(=O)N2[C@H](CO)[C@@H](c3ccc(-c4ccccc4F)cc3)[C@@H]2C1 | -1.9
CO[C@H](CN(C)S(=O)(=O)c1cccc(Cl)c1)[C@@H](C)CN(C(=O)Nc1ccccc1F)[C@H](C)CO | 0.2
CN1C(=O)c2cc(NC(=O)c3cccc(F)c3)ccc2OC[C@H]2O[C@H](CC(=O)NCc3ccccc3Cl)CC[C@@H]21 | -0.74
C/C=C/c1ccc([C@H]2[C@@H](CO)N3C(=O)CN(C(=O)c4ccncc4)C[C@@H]23)cc1 | 0.38
N#C[C@H]1[C@H](c2ccc(-c3ccccc3F)cc2)[C@@H](CO)N1C(=O)C1CC1 | -4.5*
COc1ccc(-c2ccc([C@H]3[C@H](C#N)N(C(=O)NC4CCCCC4)[C@H]3CO)cc2)cc1 | 4.5
CCS(=O)(=O)N1CCCCN2[C@@H](CO)[C@@H](c3ccc(C#Cc4ccccc4OC)cc3)[C@@H]2C1 | -20*
O=C(c1ccccc1F)N1CC(=O)N2[C@H](C1)[C@@H](c1ccc(-c3ccc(F)cc3)cc1)[C@@H]2CO | -0.69
O=C(Nc1cccc(F)c1)N1CC(=O)N2[C@@H](CO)[C@@H](c3ccc(-c4ccccc4F)cc3)[C@@H]2C1 | -1.9
O=C(NC[C@H]1[C@H](c2ccccc2)[C@@H](CO)N1C(=O)Cc1cccnc1)C1CC1 | 3.5
CCC(=O)N1CCCCN2[C@H](CO)[C@@H](c3ccc(C#CCOC)cc3)[C@@H]2C1 | 2.4
Cc1ccccc1-c1ccc([C@H]2[C@H]3CN(S(C)(=O)=O)CCCCN3[C@H]2CO)cc1 | -0.86
CN(C)C(=O)c1cccc(-c2cccc(-c3nc(C(=O)N4CCCCC4)cc4c3[C@@H](CCO)N([S@](=O)C(C)(C)C)C4)c2)c1 | -0.86
N#C[C@H]1N[C@H](CO)[C@H]1c1ccccc1 | 3.8
O=C(c1ccccn1)N1C[C@@H]2N[C@H](C1)C2c1ccc(-c2ccccc2F)cc1 (stereo partly drawn) | -5.8*!
O=C(c1cccc(F)c1)N1CC(=O)N2[C@H](CO)[C@H](c3ccc(-c4ccccc4F)cc3)[C@H]2C1 | -4.8*
CO[C@H]1CN(C)C(=O)c2cc(NC(=O)c3ccc(Oc4ccccc4)cc3)ccc2OC[C@H](C)NC[C@@H]1C | -1.3
COc1ccccc1NC(=O)N1CC(=O)N2[C@H](CO)[C@@H](c3ccc(C#CC4CC4)cc3)[C@@H]2C1 | -2
Cc1ccccc1S(=O)(=O)N1CCCCN2[C@H](C1)[C@@H](c1ccc(-c3cccnc3)cc1)[C@@H]2CO | -3*
N#C[C@H]1[C@@H](c2ccc(C#CC3CCCCC3)cc2)[C@@H](CO)N1S(=O)(=O)Cc1ccccc1 | 3.9
N#C[C@H]1[C@H](c2ccccc2C2=CCCC2)[C@@H](CO)N1C(=O)C1CC1 | 1.4
O=C(Nc1cccc(Cl)c1)N1C[C@H]2[C@@H](c3ccccc31)[C@H](CO)N2Cc1cccnc1 | 2.1
CS(=O)(=O)N1[C@H](CO)[C@@H](c2ccc(C#CC3CC3)cc2)[C@@H]1C#N | 2.8
CO[C@@H]1CC[C@H]2CCN(C)C(=O)[C@H](C)CN(C)C(=O)c3cc(C#N)ccc3OC[C@@H]1O2 | 1
SMILES | IDE exosite inh
COc1ccc(-c2ccc([C@@H]3[C@@H](CO)N4CCCCN(C(=O)c5ccc6c(c5)OCO6)C[C@H]34)cc2)cc1 | 4.3
O=C(Nc1ccc(F)cc1)N1CC(=O)N2[C@H](C1)[C@@H](c1ccc(C#CC3CC3)cc1)[C@@H]2CO | 3.5
COc1ccccc1-c1ccc([C@@H]2[C@H](C#N)N(C(=O)C3CCC3)[C@H]2CO)cc1 | -1.5
O=C(NC1CCCC1)N1CCCCN2[C@H](C1)[C@H](c1ccc(-c3ccncc3)cc1)[C@@H]2CO | 2.9
CC(C)(O)C#Cc1cccc(-c2nc(C(=O)N[C@@H]3CCN(Cc4ccccc4)C3)cc3c2[C@H](CCO)N(S(=O)C(C)(C)C)C3)c1 (stereo partly drawn) | 2.2
C[C@@H]1CN([C@@H](C)CO)C(=O)c2cc(NC(=O)Nc3cccc4ccccc34)ccc2O[C@H]1CN(C)S(=O)(=O)c1cccs1 | -0.59
COCC(=O)N1CCCCN2[C@H](CO)[C@H](c3ccc(-c4ccc(OC)cc4)cc3)[C@@H]2C1 | -0.47
COc1ccccc1CNC(=O)C[C@@H]1CC[C@@H]2[C@H](COC[C@H](O)CN2Cc2ccc3c(c2)OCO3)O1 | -1.1
O=C(NC1CCCCC1)N1CC(=O)N2[C@@H](CO)[C@@H](c3ccc(-c4ccccc4)cc3)[C@@H]2C1 | -3.7*
COc1ccc2c3c([nH]c2c1)[C@H](CO)N(Cc1ccc(F)cc1)CC31CN(C)C1 | -1.1
O=C(c1ccncc1)N1CCCCN2[C@H](C1)[C@@H](c1ccc(-c3ccccc3)cc1)[C@@H]2CO | -0.18
COc1ccccc1C#Cc1ccc([C@@H]2[C@@H](C#N)N(C(=O)C3CCCCC3)[C@H]2CO)cc1 | -8*
C[C@H]1CN([C@@H](C)CO)C(=O)c2cccc(NS(=O)(=O)c3cn(C)cn3)c2O[C@H]1CN(C)Cc1ccc(Oc2ccccc2)cc1 | -1
CCCC#Cc1ccc([C@@H]2[C@@H](CO)N3C(=O)CN(C(=O)c4ccccn4)C[C@@H]23)cc1 | -0.34
CCC(=O)N(CC)C[C@@H]1[C@@H](c2ccccc2)[C@H](CO)N1C(C)=O | -0.43
